Results on 85 molecules are retold here after PubChem BioAssay AID720504 (National Center for Advancing Translational Sciences (NCATS), 2013).

In all, about 360,000 compounds went through this assay and about 10,000 (2.8%) were called active. Another 4% or so got no clear call; they are omitted. The sample holds actives, similar compounds and a random draw of the others, so the mix is not that of the screen. Calls come from the whole dose curve; as a rule, active = well fitted inhibition curve with a large enough effect; inconclusive = small, poorly fitted or top-dose-only effect; inactive = flat fitted curve, though single readings scatter.
% is set by controls: 0 for no effect and ±100 for the full control effect; potency is the fitted concentration of half-maximal effect.

The target of this assay is Serine/threonine-protein kinase PLK1 (Homo sapiens) (UniProt P53350). Nature of the assay: qHTS for Inhibitors of PLK1-PDB (polo-like kinase 1 - polo-box domain): Primary Screen. For max response, negative = inhibition: series mostly up to about 57 µM. Note: nearly all actives have a fitted effect of over 65% in size. The settings on record: Plk1 PBD binding of FITC phosphopeptide, fluorescence polarization. A general note: qHTS replaces the single test concentration by a dilution series.
Sequence of Serine/threonine-protein kinase PLK1 (Homo sapiens) (P53350 whole entry, looked up, the tested form may be a part): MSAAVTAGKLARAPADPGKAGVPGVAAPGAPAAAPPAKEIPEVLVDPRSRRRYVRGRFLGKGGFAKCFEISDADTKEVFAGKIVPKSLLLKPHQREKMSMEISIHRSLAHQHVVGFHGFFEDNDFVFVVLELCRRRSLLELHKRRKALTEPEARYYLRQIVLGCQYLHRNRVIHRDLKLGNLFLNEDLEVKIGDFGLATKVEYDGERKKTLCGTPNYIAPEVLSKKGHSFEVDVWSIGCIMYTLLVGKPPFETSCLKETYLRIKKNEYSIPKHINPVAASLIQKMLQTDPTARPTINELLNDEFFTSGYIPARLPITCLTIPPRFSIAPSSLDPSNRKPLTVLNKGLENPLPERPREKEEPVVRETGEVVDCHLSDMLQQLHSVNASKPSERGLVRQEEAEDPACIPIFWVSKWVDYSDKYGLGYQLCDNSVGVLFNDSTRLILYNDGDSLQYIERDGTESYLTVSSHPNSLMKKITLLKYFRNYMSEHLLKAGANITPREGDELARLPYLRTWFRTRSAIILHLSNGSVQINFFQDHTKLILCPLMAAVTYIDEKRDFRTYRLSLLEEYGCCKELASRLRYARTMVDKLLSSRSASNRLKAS
Regarding `O=C(NC(=S)Nc1ccc(Cl)c(C(=O)O)c1)c1cncc(Br)c1`, the max response, negative = inhibition was -11.2% (inactive).
For the molecule `CC1(C(=O)NS(=O)(=O)c2ccccc2)CCN1C(=O)C1CCCCC1` (stereo not given), the max response, negative = inhibition was -5.58% (inactive).
In the case of `CCCCCCNC(=O)O[C@H]1CN(C(=O)OC(C)C)N(C(=O)OC(C)C)[C@@H]2CN(S(=O)(=O)c3ccc(C)cc3)C[C@]12O`, the max response, negative = inhibition is -12.5% (inactive).
As to `Nc1ccc(-c2nnc(-c3ccc(-c4ccccc4)cc3)o2)cc1`, the Potency was 13.4 µM (active).
As for `CCn1c(CC(=O)Nc2ccccc2)nnc1SCC(=O)N1CCOCC1`, the max response, negative = inhibition is -0.409% (inactive).
Regarding `C[C@H]1CN([C@@H](C)CO)C(=O)CCCn2cc(nn2)CO[C@@H]1CN(C)S(=O)(=O)c1ccc(-c2ccccc2)cc1`, the max response, negative = inhibition was -23.9% (inactive).
On to `O=C(C1=C(O)C(=O)N(c2ncccn2)C1c1cccs1)c1ccco1` (stereo not given), for which the max response, negative = inhibition is -18.5% (inactive).
Same read-out and setting: as for `CN1CCN(C(=O)c2ccc(NC(=O)c3ccc(Br)o3)cc2)CC1`, the figure is -7.09% (inactive); as for `COc1cccc(NC(=O)CCNS(=O)(=O)c2ccc3c(c2)oc(=O)n3C)c1`, -5.8% (inactive).
The same measure, in the same setting: to `COc1ccccc1OCCOc1ccc(/C=C2\C(=N)N3N=C(C)SC3=NC2=O)cc1` belongs -15.8% (inactive); to `Cc1ccc(-c2cnc(C(O)c3cc(Cl)cc(Cl)c3)[nH]2)cc1` (stereo not given), 5.64% (inactive).
Consider `O=C1CCNCCN1[C@H](CO)Cc1ccccc1`, for which the max response, negative = inhibition is -3.76% (inactive).
Turning to `Brc1ccc(C2=CC(c3ccco3)n3ncnc3N2)cc1` (stereo not given), the Potency was 23.8 µM (active).
In the case of `Nc1nc(CSc2nnnn2-c2ccccc2)nc(Nc2ccccc2)n1`, the max response, negative = inhibition is 0.127% (inactive).
As for `C[C@@H]1CN([C@H](C)CO)C(=O)c2cc(-c3ccc(F)cc3)cnc2O[C@H]1CN(C)C(=O)c1ccc(F)cc1`, the max response, negative = inhibition is -26.3% (inactive).
For the molecule `CCOCCC(=O)Nc1ccc2c(c1)c(=O)n(C)n2-c1ccc2ccccc2c1`, the max response, negative = inhibition is -3.07% (inactive).
For the molecule `Cc1ccccc1N1CC(C(=O)Nc2nnc(SCCC3OCCO3)s2)CC1=O` (stereo not given), the Potency was 21.2 µM (active).
On to `Cc1ccc(NC(=O)Cc2nnc(SCC(=O)Nc3nncs3)n2C)cc1`, for which the max response, negative = inhibition was -3.59% (inactive).
Take `COc1ccc(-c2[nH]ncc2/C=N/NC(=O)c2cc(Br)ccc2O)c(OC)c1`: the Potency was 26.7 µM (active).
For `COc1ccc(-c2[nH]nc3c2C(c2ccncc2)C(C#N)=C(N)O3)cc1` (stereo not given), the max response, negative = inhibition is -28.1% (inactive).
In the case of `COc1ccc(NS(=O)(=O)c2ccc(NC(=S)NC(=O)CC(C)C)cc2)cc1`, the max response, negative = inhibition is -14.2% (inactive).
As to `O=C(NCc1ccccc1)C(c1ccc(F)cc1)N1CCN(C(=O)C2CCCO2)CC1` (stereo not given), the max response, negative = inhibition was 1.19% (inactive).
`CC(CNC(=O)c1ccc(Br)o1)NC(=O)c1ccc(Br)o1` (stereo not given): the Potency is 2.99 µM (active).
`O=C(c1ccc(N2CCCC2=O)cc1)N1CCN(c2ccc(C(F)(F)F)cc2[N+](=O)[O-])CC1`: the max response, negative = inhibition is -12.4% (inactive).
As to `N#Cc1ccc(C(C(=O)NCc2ccccc2)n2c(=O)c(-c3ccco3)nc3ccccc32)cc1` (stereo not given), the max response, negative = inhibition is -22.3% (inactive).
Take `O=C(/C=C/NNC(=O)c1cccc(Br)c1)c1ccccc1`: the max response, negative = inhibition was -5.78% (inactive).
On to `Cc1cccc(C)c1NC(=S)N1CCCCCC1`, for which the max response, negative = inhibition is -6.23% (inactive).
As to `CC1=C(C(=O)N2CCOCC2)CC(CC(=O)NCCN2CCOCC2)C(=O)N1CCC1=CCCCC1` (stereo not given), the max response, negative = inhibition is 1.89% (inactive).
As to `CC1C(=O)N(Cc2cn(Cc3ccco3)nn2)CCS(=O)(=O)N1Cc1ccc(-c2cccc(CO)c2)cc1` (stereo not given), the max response, negative = inhibition was -3.83% (inactive).
For the molecule `Cc1nc(C(F)(F)F)ccc1C(=O)N1CCC1(C)C(=O)NS(=O)(=O)c1ccccc1` (stereo not given), the max response, negative = inhibition is -4.71% (inactive).
Regarding `COc1ccc(Cl)cc1-n1c(=S)sc2c(=O)n(-c3ccc(F)cc3)c(SCC(=O)O)nc21`, the Potency is 23.8 µM (active).
Take `OC[C@@H]1CN(Cc2cccs2)C[C@H](n2cnc3c(Nc4ccccc4)ncnc32)O1`: the max response, negative = inhibition was -1.6% (inactive).
The same measure, in the same setting: as for `COc1ccc(-c2ccc(CN3C(CC(C)C)C(=O)N(Cc4cn(CC5CCCCC5)nn4)CCS3(=O)=O)cc2)cn1` (stereo not given), the figure is -1.42% (inactive).
Turning to `COc1ccccc1C(=O)NC(=S)Nc1ccc(N2CCOCC2)cc1`, the Potency was 26.7 µM (active).
Regarding `Cc1ccc(N(C(=O)C(F)(F)F)C(C(=O)NC2CCCCC2)c2ccncc2)cc1C` (stereo not given), the Potency is 11.9 µM (active).
As to `CC(=O)N1Cc2cc(C(=O)NCc3cccc(F)c3)nc(-c3cccc(C4=CCCCC4)c3)c2[C@H]1CCO`, the max response, negative = inhibition was -9.42% (inactive).
Regarding `Cc1ccccc1S(=O)(=O)NC(=O)C1(C)CCN1C(=O)C1(c2ccc(Cl)cc2)CC1` (stereo not given), the max response, negative = inhibition is 3.44% (inactive).
On to `O=C(COc1ccccc1)Nc1ccc(C(=O)N2CCCC2)cc1`, for which the max response, negative = inhibition was -9.45% (inactive).
With `Cc1nnsc1S(=O)(=O)Cc1ccccc1Cl`, the max response, negative = inhibition was -7.17% (inactive).
Consider `CSc1nc(N(C)NC(=O)c2cccc(C)c2)c2ccccc2n1`, for which the max response, negative = inhibition was -6.24% (inactive).
As for `CCc1ccc(NC(=O)Cn2ncn3c(cc4ccccc43)c2=O)cc1`, the Potency is 15 µM (active).
For the molecule `CC(C)OC(=O)CC(=O)CC(O)c1cccc([N+](=O)[O-])c1` (stereo not given), the max response, negative = inhibition was -7.74% (inactive).
On to `Cn1sc(=O)c2cc(S(=O)(=O)NC3CC3)ccc21`, for which the Potency is 2.12 µM (active).
Take `CC(C)c1ccc(C(=O)OC2CCOC2=O)cc1` (stereo not given): the max response, negative = inhibition was -4.1% (inactive).
As to `Cc1ccc(-c2nn(-c3ccccc3)cc2/C=C/C(=O)Nc2cccc(S(N)(=O)=O)c2)cc1`, the max response, negative = inhibition is -5.39% (inactive).
For the molecule `CC(=O)Nc1c(-c2ccc(C)cc2)nc2ccc(Cl)cn12`, the max response, negative = inhibition is -2.35% (inactive).
In the case of `O=C(CC(Cc1ccccc1)C(=O)O)NCCc1ccc2c(c1)OCO2` (stereo not given), the max response, negative = inhibition is -0.693% (inactive).
On the same count and under the same terms, as for `C[C@H](NC(=O)CC[C@H]1O[C@@H](n2ccc(=O)[nH]c2=O)[C@H](O)[C@@H]1O)c1cccc2ccccc12`, the figure is -3.83% (inactive).
The same measure, in the same setting: as for `CSc1nccc(NC(=O)c2ccc(C(C)(C)C)cc2)n1`, the figure is -8.27% (inactive).
Take `COc1ccc(CC(=O)NCC(=O)N/N=C/c2cc(Br)ccc2OC)cc1`: the max response, negative = inhibition was 0.444% (inactive).
In the case of `Cc1cc(NC(=O)c2ccccc2C)no1`, the max response, negative = inhibition is -3.17% (inactive).
As for `c1ccc(Cn2nnc3c(NCC4CC4)ncnc32)cc1`, the max response, negative = inhibition was -24.2% (inactive).
Still for that read-out and setting: to `O=C(Nc1ccc(Cl)cn1)c1ccccc1-c1ccccc1` belongs -6.02% (inactive); to `COC(=O)c1cccc(NC(=O)c2cccc(N3C(=O)CCC3=O)c2)c1`, -2.1% (inactive).
As to `OC(c1ccc(F)cc1)c1ncc(-c2cccc(C(F)(F)F)c2)[nH]1` (stereo not given), the max response, negative = inhibition is 1.19% (inactive).
Still for that read-out and setting: as for `CS(=O)(=O)c1ccc2c(c1)SC1=NC(=O)/C(=C/c3ccco3)C(=N)N12`, the figure is -3.25% (inactive); as for `C[C@@H]1CN([C@H](C)CO)C(=O)CCCn2cc(nn2)CO[C@H]1CN(C)S(=O)(=O)c1ccc(Oc2ccccc2)nc1`, -19.7% (inactive); as for `O=C1[C@H]2[C@@H](c3ccc(C(F)(F)F)cc3)N[C@]3(CCCN(Cc4ccc(Cl)cc4)C3=O)[C@H]2C(=O)N1Cc1ccccc1`, -4.13% (inactive).
As for `CC(C)/C=N/NC(=O)c1cc(Br)ccc1O`, the max response, negative = inhibition is -13.1% (inactive).
`N#Cc1c(-c2ccccc2)nc(SCc2cccc(C(F)(F)F)c2)[nH]c1=O`: the Potency is 23.8 µM (active).
On to `COC(=O)c1c(NC(=O)C(=O)N2CCCCC2)sc2c1CC(C)(C)OC2`, for which the max response, negative = inhibition is -13.1% (inactive).
Consider `COC(=O)[C@@]1(Cc2ccc(OC)cc2)[C@H]2c3cc(C(=O)N4CCCC4)n(Cc4ccc(OC(F)(F)F)cc4)c3C[C@H]2CN1C(=O)c1ccccc1`, for which the max response, negative = inhibition was 4.68% (inactive).
The same measure, in the same setting: to `C[C@H]1CN([C@@H](C)CO)C(=O)c2cc(C3=CCCCC3)cnc2O[C@@H]1CN(C)C(=O)Cc1ccccc1` belongs -26.3% (inactive).
As for `CC(=O)Nc1ccc2nc(NC(=O)CS(=O)(=O)c3ccc(F)cc3)sc2c1`, the max response, negative = inhibition was -4.56% (inactive).
Consider `O=C(NCc1ccc(F)cc1F)[C@@H]1CCCN1C(=O)[C@@H]1CCCN1C(=O)c1cccc(Cl)c1`, for which the max response, negative = inhibition was -3.81% (inactive).
With `COc1ccc(-c2ccc(C(=O)NCCN3CCOCC3)c3occc23)c(C)c1`, the max response, negative = inhibition is -10.9% (inactive).
On the same count and under the same terms, to `COc1ccc(C2=Nc3ccccc3NC(=O)C2N(C(=O)c2cc3ccccc3[nH]2)c2ccccc2)cc1` (stereo not given) belongs 5.46% (inactive); to `COc1ccc(OC)c(NC(=O)C2(C)CCN2C(=O)Cc2ccccc2)c1` (stereo not given), -5.3% (inactive).
For `O=C(Nc1ccc(F)cc1)C(CCc1ccccc1)N1CCN(CC(=O)N2CCCC2)CC1` (stereo not given), the max response, negative = inhibition is -3.84% (inactive).
Take `N#CC1=C(N)Oc2n[nH]c(CSc3ccccc3)c2C12C(=O)Nc1ccccc12` (stereo not given): the max response, negative = inhibition is -12.8% (inactive).
`COc1ccc(NC(=O)ON=C2c3ccccc3-c3ccccc32)cc1`: the max response, negative = inhibition is -8.43% (inactive).
As to `CCCc1ccc(-c2c(C)sc(NC(=O)c3ccnn3C)c2C#N)cc1`, the Potency is 10.6 µM (active).
With `Cc1ccc(NC(=O)Cn2sc3ccccc3c2=O)cc1`, the Potency is 2.38 µM (active).
With `O=S1(=O)CC(N2CCN(Cc3ccccc3F)CC2)CN1Cc1cn(Cc2ccccc2)nn1` (stereo not given), the max response, negative = inhibition is 0.233% (inactive).
Regarding `Fc1ccc(/C=N/n2c(COc3ccccc3)n[nH]c2=S)cc1`, the Potency is 23.8 µM (active).
Take `Cc1ccc(-c2cnc(C(O)c3cccc(C)c3C)[nH]2)cc1` (stereo not given): the max response, negative = inhibition was 2.44% (inactive).
In the case of `Cn1c(=O)[nH]c(=O)c2c1[nH]c(=S)n2Cc1ccccc1`, the Potency is 23.8 µM (active).
Turning to `COC(=O)/C=C\C(=O)Nc1cccc([N+](=O)[O-])c1`, the Potency is 5.97 µM (active).
With `N#Cc1c(-c2ccc(F)cc2)nc(-c2ccccc2)[nH]c1=O`, the max response, negative = inhibition is -13.6% (inactive).
The same measure, in the same setting: to `Cc1nc2c(OCC(=O)C(C)(C)C)cccn2c1N(C)Cc1cccs1` belongs -10% (inactive).
Regarding `O=C(Nc1ccccc1)c1nnsc1S(=O)(=O)c1ccc(Cl)cc1`, the Potency is 4.74 µM (active).
On to `COc1ccc(CN(C)C(=O)Cc2ccsc2)c(OC)c1OC`, for which the max response, negative = inhibition was -14.4% (inactive).
With `Cc1oc(-c2cccc(Cl)c2)[n+]([O-])c1C`, the Potency is 29.9 µM (active).
For `CC(C)(C)N1C(=O)c2c(C(=O)OCc3ccccc3)[nH]c(-c3ccccc3)c2C1=O`, the max response, negative = inhibition was -11.2% (inactive).
In the case of `NC(Cc1ccc(F)cc1)c1csc(Nc2nncc3ccccc23)n1` (stereo not given), the max response, negative = inhibition is -1.72% (inactive).
